Measurements published in PubChem BioAssay (NCATS).
Records with an inconclusive call do not appear. Active and inactive are the calls of the source. Unless noted, the call rests on the fitted dose curve; in most records, active means well fitted cell-killing curve with a large enough effect; inconclusive means small, poorly fitted or top-dose-only effect; inactive means flat fitted curve, though single readings scatter.

What was measured:
[1] = Cell Viability - LYMP2-025 (AID 976);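 further: series mostly up to about 92 µM; plate controls were DMSO only for no effect and tetraoctylammonium bromide control for full effect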
In short: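 Luminescent ATP readout after 24 hr treatment of a human lymphoblastoid line (LYMP2-025, 2500 cells/well, 37 C). Reagent developed 30 min at room temperature; AC50 fitted with the Hill equation.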

[2] = Cell Viability - LYMP2-002 (AID 977);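 further: series mostly up to about 92 µM; compound exposure lasted 24 h at 37 °C; plate controls were DMSO only for no effect and 92 µM tetraoctylammonium bromide for full effect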
In short: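 Human lymphoblastoid cells (2500/well) in complete medium were preincubated 5 hr at 37 C, then exposed to compounds for 24 hr at 37 C. Intracellular ATP was read by CellTiter-Glo luminescence; AC50 came from Hill-equation concentration-response fits.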

[3] = Cell Viability - LYMP2-006 (AID 978); further: series mostly up to about 92 µM; on the % scale 0 is the no-effect control and ±100 the full control effect; nearly all actives have a fitted effect of over 60% in size
In short: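 Human lymphoblastoid cells, 2500 per well, were preincubated 5 hr at 37 C, then exposed to compounds for 24 hr at 37 C in complete medium. Viability was read as intracellular ATP by CellTiter-Glo luminescence; AC50 from Hill-equation fits of qHTS concentration-response data.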

[4] = Cell Viability - LYMP2-007 (AID 979);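 further: cells exposed to compound for 24 h before reading; 0% = DMSO only and the negative end = 92 µM tetraoctylammonium bromide; nearly all actives have a fitted effect of over 60% in size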
In short: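 Measured via luciferase-based ATP quantitation: lymphoblastoid cells, 24 hr compound exposure at 37 C, AC50 from Hill fits.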

[5] = Cell Viability - LYMP2-008 (AID 980); further: on the % scale 0 is the no-effect control and ±100 the full control effect; nearly all actives have a fitted effect of over 60% in size
In short: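 Measured: ATP-dependent luminescence, proportional to viable cell number, in human lymphoblastoid cells treated 24 hr with compound in complete culture medium. Values are AC50s from Hill-equation modelling of qHTS titrations.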

[6] = Cell Viability - LYMP2-010 (AID 981); further: on the % scale 0 is the no-effect control and ±100 the full control effect; nearly all actives have a fitted effect of over 55% in size
In short: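 This 24 hr viability screen uses LYMP2-010 lymphoblastoid cells, quantifies ATP via luciferase luminescence, and derives AC50 from Hill fits of qHTS concentration-response data.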

[7] = Cell Viability - LYMP2-012 (AID 982);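 further: cellular ATP by luciferase luminescence where a drop means cytotoxicity; cells exposed to compound for one day before reading; 0% = DMSO only and full loss = 92 µM tetraoctylammonium bromide; nearly all actives have a fitted effect of over 55% in size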
[8] = Cell Viability - LYMP2-014 (AID 983);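 further: series mostly up to about 92 µM; plate controls were DMSO only for no effect and 92 µM tetraoctylammonium bromide for full effect; nearly all actives have a fitted effect of over 50% in size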
In short: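 Quantitative HTS in lymphoblastoid cells: 24 hr compound exposure, then CellTiter-Glo ATP luminescence. Positive control was tetraoctylammonium bromide, 6.4pM to 92 uM.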

[9] = Cell Viability - LYMP2-016 (AID 984); further: on the % scale 0 is the no-effect control and ±100 the full control effect; nearly all actives have a fitted effect of over 55% in size
In short: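 Human lymphoblastoid cells (LYMP2-016), 2500/well in complete medium, preincubated 5 hr at 37 C, then compound-treated 24 hr at 37 C. Intracellular ATP read by CellTiter-Glo luminescence after 30 min at room temperature; AC50 from Hill-equation concentration-response fits.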

[10] = Cell Viability - LYMP2-018 (AID 985);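 further: plate controls were DMSO only for no effect and tetraoctylammonium bromide at 92 µM for full effect; nearly all actives have a fitted effect of over 50% in size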
In short: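 In this qHTS viability assay, cells are treated for 24 hr and cellular ATP is quantified by luciferase-based luminescence, with tetraoctylammonium bromide as positive control.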

[11] = Cell Viability - LYMP2-020 (AID 986);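 further: series mostly up to about 92 µM; plate controls were DMSO only for no effect and tetraoctylammonium bromide at 92 µM for full effect; nearly all actives have a fitted effect of over 55% in size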
In short: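 Cells at 2500 per well receive a 24 hr compound exposure at 37 C. Viability is measured as ATP-dependent luciferase luminescence, with AC50 modeled from qHTS concentration-response curves.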

[12] = Cell Viability - LYMP2-022 (AID 987)
In short: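 In this qHTS cytotoxicity screen, compound titrations were incubated 24 hr at 37 C with human lymphoblastoid cells in complete medium. Luciferase-based ATP luminescence provided the viability signal.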

[13] = Cell Viability - LYMP2-024 (AID 988);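 further: plate controls were DMSO only for no effect and 92 µM tetraoctylammonium bromide for full effect; nearly all actives have a fitted effect of over 60% in size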
In short: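 Cells at 2500 per well received compound for 24 hr after a 5 hr settling period. Viability was scored by CellTiter-Glo luminescence, with AC50 from Hill fits.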

[14] = Cell Viability - LYMP2-026 (AID 989); further: on the % scale 0 is the no-effect control and ±100 the full control effect; nearly all actives have a fitted effect of over 50% in size
In short: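 Acute toxicity screen in complete culture medium, with 24 hr compound exposure at 37 C. Viability read as cellular ATP via luciferase reaction, with tetraoctylammonium bromide (6.4pM to 92 uM) as positive control.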

[15] = Cell Viability - LYMP1-002 - Assay at 24 hr (AID 993); further: on the % scale 0 is the no-effect control and ±100 the full control effect
In short: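 Viability was judged from intracellular ATP using a luciferase read-out, following a 24-hour compound incubation at 37 C of lymphoblastoid cells seeded at 2500 per well. Concentration-response data were fitted to the Hill equation for AC50.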

[16] = Cell Viability - LYMP1-002 - Assay at 40 hr (AID 994)
In short: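 Concentration-dependent ATP loss after 40 hr treatment at 37 C defined toxicity; AC50 values were obtained by fitting the standard Hill equation.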

[17] = qHTS Assay for Identification of Small Molecule Inducers of Hypoxia Response (AID 2120; active means well fitted curve in the direction sought with a large enough effect in the signal ratio, with a control signal flat, not every such curve was filed as active; the % refers to the signal ratio; further: 0% is about no effect)
In short: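 HRE-bla ME-180, 2500 cells/well, 0.5% dialyzed FBS medium; cpd titration, 17 h 37 degrees C; CCF4 2.5 h RT; Ex 405, Em 460/530 ratio -> %Activity, AC50.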

[18] = target: Estrogen receptor (Homo sapiens) (UniProt P03372); assay: qHTS assay for small molecule antagonists of estrogen receptor alpha signaling (AID 588513; active means well fitted curve in the direction sought with a large enough effect in the signal ratio, with a control signal flat, not every such curve was filed as active; the % refers to the signal ratio; further: on the % scale 0 is the no-effect control and ±100 the full control effect)
Estrogen receptor (Homo sapiens), sequence (P03372 whole entry, looked up): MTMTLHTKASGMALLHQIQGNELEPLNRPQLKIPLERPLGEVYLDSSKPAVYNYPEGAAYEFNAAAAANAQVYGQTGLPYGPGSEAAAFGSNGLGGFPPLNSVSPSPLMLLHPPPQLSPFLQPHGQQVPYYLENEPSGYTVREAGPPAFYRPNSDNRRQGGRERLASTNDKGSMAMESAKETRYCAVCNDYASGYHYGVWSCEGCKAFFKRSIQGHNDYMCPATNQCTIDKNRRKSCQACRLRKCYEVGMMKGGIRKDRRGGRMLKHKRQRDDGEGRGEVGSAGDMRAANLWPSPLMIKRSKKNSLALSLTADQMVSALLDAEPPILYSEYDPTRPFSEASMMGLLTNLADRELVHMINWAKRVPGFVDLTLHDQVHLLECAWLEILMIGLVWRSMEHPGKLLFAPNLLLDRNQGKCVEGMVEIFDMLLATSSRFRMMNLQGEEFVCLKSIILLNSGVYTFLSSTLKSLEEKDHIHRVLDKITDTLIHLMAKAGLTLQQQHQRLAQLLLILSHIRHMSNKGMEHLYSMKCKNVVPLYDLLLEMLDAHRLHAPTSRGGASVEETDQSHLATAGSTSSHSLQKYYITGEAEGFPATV
In short: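 ER-alpha-UAS-bla GripTite HEK 293 cells in medium with 2% charcoal/dextran-treated FBS were preincubated 4 h at 37 C, dosed with compound (1:2 titration), stimulated with 0.5nM 17-beta-estradiol for 18 h, then read by CCF4 beta-lactamase fluorescence.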

[19] = target: Estrogen receptor (Homo sapiens) (UniProt P03372); assay: qHTS assay for small molecule agonists of estrogen receptor alpha signaling (AID 588514; calls by dose curve;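 further: 0% = vehicle only and 100% = reference agonist; nearly all actives have a fitted effect of over 70% in size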)
In short: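 Fluorescence from CCF4 cleavage reports ER-alpha-driven beta-lactamase expression in HEK 293 cells treated 18 hrs at 37 C. Data normalized to 17-beta-estradiol (20 nM) and DMSO, fitted to Hill equation.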

[20] = target: Androgen receptor (Homo sapiens) (UniProt P10275); assay: qHTS assay for small molecule agonists of androgen receptor signaling (AID 588515; active means well fitted curve in the direction sought with a large enough effect in the signal ratio, with a control signal flat; the % refers to the signal ratio; further: on the % scale 0 is the no-effect control and ±100 the full control effect); conditions: AR-UAS-bla HEK293, beta-lactamase ratio, agonist 16 h; hits give high values
Androgen receptor (Homo sapiens), sequence (P10275 whole entry, looked up): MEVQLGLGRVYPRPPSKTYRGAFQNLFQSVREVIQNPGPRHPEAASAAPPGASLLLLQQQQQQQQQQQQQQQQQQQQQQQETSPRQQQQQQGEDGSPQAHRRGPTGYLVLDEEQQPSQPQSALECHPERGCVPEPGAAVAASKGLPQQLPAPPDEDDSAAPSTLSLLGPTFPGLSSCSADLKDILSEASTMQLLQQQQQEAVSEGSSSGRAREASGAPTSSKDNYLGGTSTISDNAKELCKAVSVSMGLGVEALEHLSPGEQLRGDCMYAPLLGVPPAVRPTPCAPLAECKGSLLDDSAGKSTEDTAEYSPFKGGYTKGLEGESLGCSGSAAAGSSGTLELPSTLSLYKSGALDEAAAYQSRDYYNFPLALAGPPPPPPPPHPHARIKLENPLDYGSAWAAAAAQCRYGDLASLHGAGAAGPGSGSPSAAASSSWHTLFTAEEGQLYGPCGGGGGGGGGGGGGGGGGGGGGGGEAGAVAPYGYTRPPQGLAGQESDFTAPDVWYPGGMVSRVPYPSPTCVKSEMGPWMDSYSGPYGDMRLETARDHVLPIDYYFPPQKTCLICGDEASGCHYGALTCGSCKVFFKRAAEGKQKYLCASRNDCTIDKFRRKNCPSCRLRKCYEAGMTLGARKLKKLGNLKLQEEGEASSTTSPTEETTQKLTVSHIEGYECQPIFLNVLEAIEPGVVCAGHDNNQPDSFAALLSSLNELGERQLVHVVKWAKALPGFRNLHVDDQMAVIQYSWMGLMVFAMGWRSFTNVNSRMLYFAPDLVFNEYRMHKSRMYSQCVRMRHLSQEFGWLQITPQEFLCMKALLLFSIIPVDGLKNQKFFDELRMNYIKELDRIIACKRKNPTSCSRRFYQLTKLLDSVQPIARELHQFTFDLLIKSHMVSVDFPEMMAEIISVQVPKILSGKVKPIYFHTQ
In short: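 Stimulation of an AR-responsive β-lactamase reporter in GripTite HEK293 cells was measured after 16 h compound exposure at 37 °C, via CCF4 fluorescence after 2 h RT. EC50 from Hill fits, normalized to R1881 at 30 nM.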

CCCCCO
inactive: Potency [1] | Potency [2] | Potency [3] | Potency [4] | Potency [5] | Potency [6] | Potency [7] | Potency [8] | Potency [9] | Potency [10] | Potency [11] | Potency [12] | Potency [13] | outcome [14] | Potency [15] | Potency [16] | outcome [17] | outcome [18] | Potency [19]

Nc1cccc([N+](=O)[O-])c1
inactive: Potency [1] | Potency [2] | Potency [3] | Potency [4] | Potency [5] | Potency [6] | Potency [7] | Potency [8] | Potency [9] | Potency [10] | Potency [11] | Potency [12] | Potency [13] | outcome [14] | Potency [15] | Potency [16] | outcome [17] | outcome [18] | Potency [19] | activation [20] -5.67%

Nc1cc(S(=O)(=O)O)ccc1O
inactive: Potency [1] | Potency [2] | Potency [3] | Potency [4] | Potency [5] | Potency [6] | Potency [7] | Potency [8] | Potency [9] | Potency [10] | Potency [11] | Potency [12] | Potency [13] | outcome [14] | Potency [15] | Potency [16] | outcome [17] | outcome [18] | Potency [19] | activation [20] 14.7%

OCCO
inactive: Potency [1] | Potency [2] | Potency [3] | Potency [4] | Potency [6] | Potency [7] | Potency [8] | Potency [9] | Potency [10] | Potency [11] | Potency [12] | Potency [13] | outcome [14] | Potency [15] | Potency [16] | outcome [17] | outcome [18] | Potency [19] | activation [20] -10.8%

O=C(O)CCSSCCC(=O)O
inactive: Potency [1] | Potency [2] | Potency [3] | Potency [4] | Potency [5] | Potency [6] | Potency [7] | Potency [8] | Potency [9] | Potency [10] | Potency [11] | Potency [12] | Potency [13] | outcome [14] | Potency [16] | outcome [17] | outcome [18] | Potency [19] | activation [20] -2.34%

Cc1cccc([N+](=O)[O-])c1C(=O)O
inactive: Potency [1] | Potency [2] | Potency [3] | Potency [4] | Potency [5] | Potency [6] | Potency [7] | Potency [8] | Potency [9] | Potency [10] | Potency [11] | Potency [12] | Potency [13] | outcome [14] | Potency [15] | Potency [16] | outcome [17] | outcome [18] | Potency [19]

O=Cc1c(Cl)cccc1Cl
inactive: Potency [1] | Potency [2] | Potency [3] | Potency [4] | Potency [5] | Potency [6] | Potency [7] | Potency [8] | Potency [9] | Potency [10] | Potency [11] | Potency [12] | Potency [13] | outcome [14] | outcome [17] | outcome [18] | Potency [19]

c1ccc2c(c1)ccc1ncccc12
inactive: Potency [1] | Potency [2] | Potency [3] | Potency [4] | Potency [5] | Potency [6] | Potency [7] | Potency [8] | Potency [9] | Potency [10] | Potency [11] | Potency [12] | Potency [13] | outcome [14] | Potency [16] | outcome [17] | outcome [18] | Potency [19] | activation [20] 7.08%

Cc1cccc(C)c1O
inactive: Potency [1] | Potency [2] | Potency [3] | Potency [6] | Potency [7] | Potency [8] | Potency [9] | Potency [11] | Potency [12] | outcome [14] | Potency [15] | Potency [16] | outcome [17] | outcome [18] | Potency [19] | activation [20] -2.64%

CC(C)=CCC/C(C)=C/C=O
inactive: Potency [1] | Potency [2] | Potency [3] | Potency [4] | Potency [5] | Potency [6] | Potency [7] | Potency [8] | Potency [9] | Potency [10] | Potency [11] | Potency [12] | Potency [13] | outcome [14] | outcome [17] | outcome [18] | Potency [19]

COC(=O)CS
inactive: Potency [1] | Potency [2] | Potency [3] | Potency [4] | Potency [5] | Potency [6] | Potency [7] | Potency [8] | Potency [9] | Potency [10] | Potency [11] | Potency [12] | Potency [13] | outcome [14] | Potency [15] | outcome [17] | outcome [18] | Potency [19]

NC(=O)CCCCC(N)=O
inactive: Potency [1] | Potency [2] | Potency [3] | Potency [4] | Potency [5] | Potency [6] | Potency [7] | Potency [8] | Potency [9] | Potency [10] | Potency [11] | Potency [12] | Potency [13] | outcome [14] | Potency [15] | Potency [16] | outcome [17] | outcome [18] | Potency [19]

Cc1cc(C)cc(N)c1
inactive: Potency [1] | Potency [2] | Potency [3] | Potency [5] | Potency [6] | Potency [7] | Potency [8] | Potency [9] | Potency [10] | Potency [11] | Potency [12] | Potency [13] | outcome [14] | Potency [15] | Potency [16] | outcome [17] | outcome [18] | Potency [19] | activation [20] 2.27%

O=[N+]([O-])c1ccc2nc[nH]c2c1
inactive: Potency [1] | Potency [2] | Potency [3] | Potency [4] | Potency [5] | Potency [6] | Potency [7] | Potency [8] | Potency [9] | Potency [10] | Potency [11] | Potency [12] | Potency [13] | outcome [14] | Potency [15] | outcome [17] | outcome [18] | Potency [19]

O=C1CCC(=O)O1
inactive: Potency [1] | Potency [2] | Potency [3] | Potency [4] | Potency [5] | Potency [6] | Potency [7] | Potency [8] | Potency [9] | Potency [10] | Potency [11] | Potency [12] | Potency [13] | outcome [14] | Potency [15] | outcome [17] | outcome [18] | Potency [19]

c1ccsc1
inactive: Potency [1] | Potency [2] | Potency [3] | Potency [5] | Potency [6] | Potency [7] | Potency [8] | Potency [9] | Potency [10] | Potency [11] | Potency [12] | Potency [13] | outcome [14] | Potency [15] | Potency [16] | outcome [17] | outcome [18] | Potency [19] | activation [20] -6.67%

CCCCC(C=O)CC (stereo not given)
inactive: Potency [1] | Potency [2] | Potency [3] | Potency [4] | Potency [5] | Potency [6] | Potency [7] | Potency [8] | Potency [9] | Potency [10] | Potency [11] | Potency [12] | Potency [13] | outcome [14] | Potency [15] | Potency [16] | outcome [17] | outcome [18] | Potency [19]
